Test results: PubChem BioAssay AID1159580 (chemical genetic matrix, 2015)
Among all 5,500 compounds or so, about 2,000 (36%) were called active. About 18% were inconclusive and are not listed. Cut-off read from the data, not from the text of the source: active = normalized growth mostly below about 0.91 (no sharp cut-off); inconclusive = no clear call, values can overlap the other calls; inactive = mostly above about 0.92. The list shows a part of the results.

Test: chemical genetic growth profiling, strain panel (AID 1159580);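 note: tested at 20 µM; growth read once vehicle control cultures reached saturation at 30 °C; 1 = growth at the plate median or of vehicle wells; lower values mean less growth of the strain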
Settings: S. cerevisiae deletion strains, growth OD

Measured: normalized growth

CC(=O)Oc1ccc2c(c1)CCC1C2CCC2(C)C1CC(OC(C)=O)C2OC(C)=O (stereo unspecified)
active: locus YPL106C, strain sse1, hits give low values 0.831
inactive: locus YAL021C, strain ccr4, hits give low values 0.948 | locus YAL026C, strain drs2, hits give low values 1.01 | locus YAL030W, strain snc1, hits give low values 0.97 | locus YBL061C, strain skt5, hits give low values 0.997 | locus YBR009C, strain hhf1, hits give low values 0.985 | locus YBR023C, strain chs3, hits give low values 0.983 | locus YBR171W, strain sec66, hits give low values 1 | locus YBR231C, strain swc5, hits give low values 0.982 | locus YBR279W, strain paf1, hits give low values 0.987 | locus YCL011C, strain gbp2, hits give low values 0.994 | locus YCL016C, strain dcc1, hits give low values 0.978 | locus YCL069W, strain vba3, hits give low values 0.993 | locus YCR088W, strain abp1, hits give low values 0.992 | locus YDL005C, strain med2, hits give low values 0.987 | locus YDL040C, strain nat1, hits give low values 0.975 | locus YDR001C, strain nth1, hits give low values 1.01 | locus YDR069C, strain doa4, hits give low values 0.954 | locus YDR137W, strain rgp1, hits give low values 0.925 | locus YDR159W, strain sac3, hits give low values 0.902 | locus YDR195W, strain ref2 0.992 | locus YDR297W, strain sur2, hits give low values 0.988 | locus YDR334W, strain swr1, hits give low values 0.987 | locus YDR335W, strain msn5, hits give low values 1.01 | locus YDR392W, strain spt3, hits give low values 0.856 | locus YEL003W, strain gim4, hits give low values 0.986 | locus YEL037C, strain rad23, hits give low values 1.02 | locus YEL061C, strain CIN8 (second series), hits give low values 1.01 | locus YER015W, strain faa2, hits give low values 0.985 | locus YER016W, strain bim1, hits give low values 0.973 | locus YER111C, strain swi4, hits give low values 0.994 | locus YER155C, strain BEM2 (second series), hits give low values 1 | locus YFR010W, strain ubp6, hits give low values 0.997 | locus YGL167C, strain pmr1, hits give low values 0.98 | locus YGL173C, strain kem1, hits give low values 0.99 | locus YGL227W, strain vid30, hits give low values 0.995 | locus YGL240W, strain doc1, hits give low values 0.935 | locus YGL253W, strain hxk2, hits give low values 0.997 | locus YHR013C, strain ard1, hits give low values 0.961 | locus YHR027C, strain rpn1, hits give low values 0.987 | locus YHR142W, strain chs7, hits give low values 0.968 | locus YJL092W, strain hpr5, hits give low values 1.01 | locus YJL095W, strain BCK1 (second series), hits give low values 0.984 | locus YJL115W, strain asf1, hits give low values 1.01 | locus YJL129C, strain trk1, hits give low values 0.967 | locus YJL154C, strain vps35, hits give low values 0.985 | locus YJL164C, strain tpk1, hits give low values 0.952 | locus YJL166W, strain qcr8, hits give low values 0.987 | locus YJL187C, strain SWE1, hits give low values 0.99 | locus YKL160W, strain elf1, hits give low values 0.962 | locus YKR026C, strain gcn3, hits give low values 1.01 | locus YKR091W, strain srl3, hits give low values 0.988 | locus YLL001W, strain dnm1, hits give low values 1 | locus YLL026W, hits give low values 0.964 | locus YLL041C, strain sdh2, hits give low values 0.999 | locus YLR027C, strain aat2, hits give low values 0.995 | locus YLR221C, strain rsa3, hits give low values 0.978 | locus YLR258W, strain gsy2, hits give low values 0.988 | locus YLR262C, strain YPT6 (second series), hits give low values 0.877 | locus YLR320W, strain mms22, hits give low values 0.943 | locus YLR342W, strain FKS1, hits give low values 0.971 | locus YLR357W, strain rsc2, hits give low values 0.952 | locus YLR370C, strain arc18, hits give low values 0.989 | locus YLR384C, strain iki3, hits give low values 0.983 | locus YML120C, strain ndi1, hits give low values 0.997 | locus YMR058W, strain fet3, hits give low values 1 | locus YMR125W, strain sto1, hits give low values 1 | locus YMR129W, hits give low values 0.995 | locus YMR205C, strain PFK2, hits give low values 0.972 | locus YMR231W, strain pep5, hits give low values 0.996 | locus YNL071W, strain lat1, hits give low values 0.962 | locus YNL209W, strain ssb2, hits give low values 0.976 | locus YNL248C, strain rpa49, hits give low values 0.991 | locus YNL322C, strain KRE1 (second series), hits give low values 0.966 | locus YNR049C, strain mso1, hits give low values 1 | locus YOR001W, strain rrp6, hits give low values 0.983 | locus YOR070C, strain gyp1, hits give low values 0.995 | locus YOR080W, strain dia2, hits give low values 0.987 | locus YOR083W, strain WHI5, hits give low values 0.952 | locus YOR106W, strain vam3, hits give low values 0.954 | locus YOR265W, strain rbl2, hits give low values 0.996 | locus YOR270C, strain vph1, hits give low values 0.925 | locus YOR290C, strain snf2, hits give low values 0.97 | locus YPL051W, strain arl3, hits give low values 0.967 | locus YPL078C, strain atp4, hits give low values 0.987 | locus YPL240C, strain hsp82, hits give low values 0.995
